This passage reports Potency and outcome results from PubChem BioAssay (Tox21).

The nature of experiment [1]: qHTS assay to identify small molecule agonists of the androgen receptor (AR) signaling pathway in the presence of an antagonist - cell viability counter screen (AID 1259379). Further: series mostly up to about 92 µM; nearly all actives have a fitted effect of over 25% in size. The gist of the method:
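MDA-kb2 human breast carcinoma cells (stable MMTV-luciferase, AR/GR responsive) were seeded 3,000 cells/well, pre-incubated 5 hr at 37C without CO2, then given 3.0uM nilutamide and compounds at 15 concentrations for 16 hr. Viability was read by CellTiter-Fluor fluorescence.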

Experiment [2] in a line: qHTS assay to identify small molecule agonists of the estrogen receptor beta (ER-beta) signaling pathway - cell viability counter screen (AID 1259380). Further: nearly all actives have a fitted effect of over 30% in size. Further: potency means the concentration at half of the fitted maximal effect. Summed up:
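ER-beta-UAS-bla HEK293T cells in medium with 2% charcoal-stripped FBS were preincubated 6 hr at 37C, dosed with compound in DMSO for 16 hr, then after the bla read, CellTiter-Glo was added for 30 min at room temperature; luminescence recorded.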
In general terms: Quantitative high-throughput screening tests each substance at several concentrations.

Experiment [3] is described as follows: qHTS assay to identify small molecule antagonists of the estrogen receptor beta (ER-beta) signaling pathway - cell viability counter screen (AID 1259382).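 Further: HEK293T cells carrying ER-beta-UAS-bla reporter stimulated with estradiol; series mostly up to about 92 µM; nearly all actives have a fitted effect of over 55% in size.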 Summed up:
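ER-beta-UAS-bla HEK293T cells (2,000/well, 2% charcoal-stripped FBS) were pre-incubated 6 hr at 37C, then given compound plus 1nM final 17-beta-estradiol for 16 hr. Viability was read in the same wells by CellTiter-Glo luminescence after 30 min at room temperature.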

Experiment [4] can be described thus: qHTS assay to identify small molecule agonists or antagonists of the thyroid stimulating hormone receptor (TSHR) signaling pathway - wild type cell line counter screen (AID 1259384; calls by dose curve). The gist of the method: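 Wild-type Hek293 cells, 800/well, 18 h at 37C, then compound with Ro20-1724 for 30 min RT. cAMP by HTRF (cAMP-d2/anti-cAMP cryptate), 1 h RT, fluorescence read. 15 concentrations, triplicates.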

Experiment [5] addresses Thyrotropin receptor (Homo sapiens) (UniProt P16473). The experiment in a line: qHTS assay to identify small molecule antagonists of the thyroid stimulating hormone receptor (TSHR) signaling pathway (AID 1259385; calls by dose curve; further: nearly all actives have a fitted effect of over 20% in size). The gist of the method: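 TSHR-HEK293 cells (800/well) plated 18 h, then compounds with Ro20-1724 and TSH at 1.5 ng/mL final, 30 min at room temperature. cAMP quantified by HTRF (cAMP-d2/anti-cAMP-cryptate, 1 h); 15 concentrations in triplicate.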

The nature of experiment [6]: qHTS assay to identify small molecule agonists of the estrogen receptor alpha (ER-alpha) signaling pathway in the presence of an antagonist - cell viability counter screen (AID 1259386).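 Further: series mostly up to about 92 µM; cells exposed to compounds for 22 h at 37 °C before the viability read; nearly all actives have a fitted effect of over 30% in size.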 Summed up:
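VM7Luc4E2 cells (endogenous full-length ER-alpha, 4×ERE-luciferase) were held 5 days in phenol red-free medium with 10% charcoal-stripped FBS, plated, then given 10.0nM ICI-182,780 and compounds at 15 concentrations for 22hr at 37C; viability read by CellTiter-Fluor fluorescence.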

Experiment [7] addresses Progesterone receptor (Homo sapiens) (UniProt P06401). The experiment in a line: qHTS assay to identify small molecule agonists of the progesterone receptor (PR) signaling pathway (AID 1346784; calls by dose curve; further: nearly all actives have a fitted effect of over 30% in size). The gist of the method:
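PR-UAS-bla HEK 293T cells (beta-lactamase reporter under UAS) in 2% charcoal-stripped FBS, dosed with 23 nL compound after 6 hr, incubated 16hr at 37C. LiveBLAzer B/G FRET substrate added, fluorescence read after 2 hours.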

The target is the same in experiment [8]. Kind of experiment: qHTS assay to identify small molecule antagonists of the progesterone receptor (PR) signaling pathway (AID 1346795; active means well fitted inhibition curve with a large enough effect in the signal ratio in the repeat runs, not every such curve was filed as active; the % refers to the signal ratio; further: potency means the concentration at half of the fitted maximal effect). Summed up:
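PR-UAS-bla HEK293T cells with beta-lactamase reporter under UAS control, in 2% charcoal-stripped FBS, treated with compounds plus 1 nM promegestone (R5020, final) for 16 hr at 37C. Read-out: FRET beta-lactamase substrate fluorescence after 2 hr at room temperature.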

Experiment [9] is described as follows: qHTS assay to identify small molecule antagonists of the progesterone receptor (PR) signaling pathway - cell viability counter screen (AID 1346798). Further: series mostly up to about 92 µM; nearly all actives have a fitted effect of over 50% in size. The gist of the method:
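PR-UAS-bla HEK293T cells, 3,000/well in 2% charcoal-stripped FBS medium, dosed with compounds plus R5020 agonist and incubated 16 h at 37C. Viability then measured in the same wells by CellTiter-Glo luminescence after 30 min at RT.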

The nature of experiment [10]: qHTS assay to identify small molecule agonists of the progesterone receptor (PR) signaling pathway - cell viability counter screen (AID 1346799; calls by dose curve; further: nearly all actives have a fitted effect of over 45% in size). The gist of the method:
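Counter screen in the PR-UAS-bla HEK293T wells (2% charcoal-stripped FBS, 16 h compound exposure at 37 C) after the bla read. CellTiter-Glo added, 30 min at room temperature, luminescence read as cell viability.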

Experiment [11] in a line: qHTS assay to identify small molecule antagonists of the TGF-beta/Smad signaling pathway - cell viability counter screen (AID 1346824). Further: nearly all actives have a fitted effect of over 50% in size. Summed up: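 SBE-bla HEK 293T cells, incubated overnight, then compound plus 0.25 ng/mL TGF-beta1 (stock added) for 5 hr at 37 C. Viability was read in the same wells by CellTiter-Glo luminescence after 30 min at room temperature.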
A short description of experiment [12]: Human pregnane X receptor (PXR) small molecule agonists, qHTS cell viability counter screen (AID 1346977). Further: nearly all actives have a fitted effect of over 50% in size. The gist of the method: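 PXR-Luc HepG2 cells (2,000/well, 5% charcoal-stripped FBS) preincubated 5 hr, then exposed to compounds 24 hr at 37 C. Viability read in the same wells by CellTiter-Fluor fluorescence, reagent added at 23 hr, 1 hr incubation.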

Experiment [13] has as its target Estrogen receptor (Homo sapiens) (UniProt P03372). The experiment in a line: qHTS assay to identify small molecule agonists of the estrogen receptor alpha (ER-alpha) signaling pathway in the presence of an antagonist (AID 1259383; calls by dose curve; further: top concentration of the series differs between compounds; nearly all actives have a fitted effect of over 15% in size). The gist of the method:
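VM7Luc4E2 cells (endogenous full-length ER-alpha, 4×ERE-luciferase) were precultured 5 days in phenol red-free medium with 10% charcoal-stripped FBS, given 10.0nM ICI-182,780 (final), then treated with compounds at 15 concentrations for 22hr at 37C; luminescence read with ONE-Glo.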

A short description of experiment [14]: qHTS assay to identify small molecule agonists of the TGF-beta/Smad signaling pathway - cell viability counter screen (AID 1346829). Further: top concentration of the series differs between compounds; nearly all actives have a fitted effect of over 45% in size. Summed up:
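Luminescence from CellTiter-Glo, read after a 30 min room-temperature incubation, gives cell viability of SBE-bla HEK 293T cells treated 5 hr with compounds at 37 C.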

For experiment [15], the target named is Thyrotropin-releasing hormone receptor (Homo sapiens) (UniProt P34981). Kind of experiment: qHTS assay to identify small molecule antagonists of the thyrotropin-releasing hormone receptor (TRHR) signaling pathway (AID 1346877; active means well fitted inhibition curve with a large enough effect in the repeat runs, not every such curve was filed as active; further: series mostly up to about 51 µM). The gist of the method: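 TRHR-expressing HEK293 cells were seeded, cultured 18 h at 37 °C, then loaded with calcium dye for 2 h. Compounds were pre-incubated 5 min at room temperature before 1 nM TRH (final) was added, and kinetic fluorescence was recorded for 3 min.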
Sequence of Thyrotropin-releasing hormone receptor (Homo sapiens) (P34981 whole entry, looked up): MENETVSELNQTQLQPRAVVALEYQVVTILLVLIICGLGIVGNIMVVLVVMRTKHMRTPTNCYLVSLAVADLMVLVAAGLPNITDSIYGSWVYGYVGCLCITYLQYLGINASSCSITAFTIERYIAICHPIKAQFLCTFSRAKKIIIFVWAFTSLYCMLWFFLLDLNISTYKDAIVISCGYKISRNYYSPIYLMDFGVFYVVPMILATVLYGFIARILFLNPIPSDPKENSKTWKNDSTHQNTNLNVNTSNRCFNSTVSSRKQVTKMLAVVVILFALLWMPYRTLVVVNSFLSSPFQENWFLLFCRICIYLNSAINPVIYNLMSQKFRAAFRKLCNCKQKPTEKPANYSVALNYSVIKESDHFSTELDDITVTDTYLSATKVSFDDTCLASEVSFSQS

Experiment [16] shares this target. The experiment in a line: qHTS assay to identify small molecule agonists of the thyrotropin-releasing hormone receptor (TRHR) signaling pathway (AID 1346891; calls by dose curve; further: series mostly up to about 58 µM). Summed up:
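HEK293 cells expressing TRHR plated 18 h at 37 C/5% CO2, calcium dye-loaded 2 h at 37 C, then compound added (agonist mode); kinetic calcium fluorescence read 3 min at 1 s intervals; 15 concentrations in triplicate.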

Experiment [17] is described as follows: qHTS assay to identify small molecule agonists of the TGF-beta/Smad signaling pathway (AID 1346859; active means well fitted activation curve with a large enough effect in the signal ratio in the repeat runs, not every such curve was filed as active; the % refers to the signal ratio; further: series mostly up to about 77 µM). Summed up: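 SBE-bla HEK293T cells plated overnight, then compound exposure for 5 h at 37 C. Beta-lactamase reporter read with LiveBLAzer B/G FRET substrate after 2 h at room temperature, fluorescence at 405 nm excitation, 460/530 nm emission.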
In experiment [18] the target is Estrogen receptor beta (Homo sapiens) (UniProt Q92731). The experiment in a line: qHTS assay to identify small molecule agonists of the estrogen receptor beta (ER-beta) signaling pathway (AID 1259377; active means well fitted activation curve with a large enough effect in the signal ratio in the repeat runs, not every such curve was filed as active; the % refers to the signal ratio). Summed up: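 ER-beta-UAS-bla HEK293T cells in medium with 2% charcoal-stripped FBS were exposed to compounds for 16 h at 37C. Beta-lactamase reporter activity was read as fluorescence after 2 h with LiveBLAzer B/G FRET substrate at room temperature.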
Sequence of Estrogen receptor beta (Homo sapiens) (Q92731 whole entry, looked up): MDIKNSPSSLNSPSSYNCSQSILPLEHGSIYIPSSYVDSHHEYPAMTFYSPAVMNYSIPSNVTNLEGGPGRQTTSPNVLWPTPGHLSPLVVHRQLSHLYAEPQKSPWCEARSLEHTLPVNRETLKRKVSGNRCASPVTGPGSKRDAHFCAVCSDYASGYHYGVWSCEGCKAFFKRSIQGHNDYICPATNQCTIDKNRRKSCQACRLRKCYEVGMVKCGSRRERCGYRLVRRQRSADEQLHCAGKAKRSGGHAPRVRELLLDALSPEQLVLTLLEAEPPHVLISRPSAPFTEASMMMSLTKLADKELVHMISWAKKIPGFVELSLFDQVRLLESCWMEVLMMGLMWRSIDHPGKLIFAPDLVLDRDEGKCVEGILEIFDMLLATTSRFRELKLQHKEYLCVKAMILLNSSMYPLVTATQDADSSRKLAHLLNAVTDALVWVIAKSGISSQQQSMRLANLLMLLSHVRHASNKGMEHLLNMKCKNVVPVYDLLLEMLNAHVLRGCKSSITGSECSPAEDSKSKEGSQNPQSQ

Experiment [19] concerns the target Androgen receptor (Homo sapiens) (UniProt P10275). Kind of experiment: qHTS assay to identify small molecule agonists of the androgen receptor (AR) signaling pathway in the presence of an antagonist (AID 1259381; calls by dose curve; further: nearly all actives have a fitted effect of over 15% in size). Summed up: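 MDA-kb2 human breast carcinoma cells carrying an MMTV-luciferase reporter (AR- and GR-responsive) were treated with compounds at 15 concentrations plus 3.0uM final nilutamide for 16hr at 37C without CO2; luminescence was read after ONE-Glo addition.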

Several values for one entry are separate records, joined by “and”; a condition that tells them apart may be missing. Equal entries are not always repeated. Inconclusive results are not listed. Where a structure was tested more than once in an assay, its records may differ in their call. Activity calls are given as the source filed them. Unless noted, the call rests on the fitted dose curve; in most records, active means well fitted curve in the direction sought with a large enough effect in the repeat runs; inconclusive means weak or mixed curves; inactive means no such curve, though single readings can be large; an effect the other way counts as inactive or inconclusive.

Sequence of Progesterone receptor (Homo sapiens) (P06401 whole entry, looked up): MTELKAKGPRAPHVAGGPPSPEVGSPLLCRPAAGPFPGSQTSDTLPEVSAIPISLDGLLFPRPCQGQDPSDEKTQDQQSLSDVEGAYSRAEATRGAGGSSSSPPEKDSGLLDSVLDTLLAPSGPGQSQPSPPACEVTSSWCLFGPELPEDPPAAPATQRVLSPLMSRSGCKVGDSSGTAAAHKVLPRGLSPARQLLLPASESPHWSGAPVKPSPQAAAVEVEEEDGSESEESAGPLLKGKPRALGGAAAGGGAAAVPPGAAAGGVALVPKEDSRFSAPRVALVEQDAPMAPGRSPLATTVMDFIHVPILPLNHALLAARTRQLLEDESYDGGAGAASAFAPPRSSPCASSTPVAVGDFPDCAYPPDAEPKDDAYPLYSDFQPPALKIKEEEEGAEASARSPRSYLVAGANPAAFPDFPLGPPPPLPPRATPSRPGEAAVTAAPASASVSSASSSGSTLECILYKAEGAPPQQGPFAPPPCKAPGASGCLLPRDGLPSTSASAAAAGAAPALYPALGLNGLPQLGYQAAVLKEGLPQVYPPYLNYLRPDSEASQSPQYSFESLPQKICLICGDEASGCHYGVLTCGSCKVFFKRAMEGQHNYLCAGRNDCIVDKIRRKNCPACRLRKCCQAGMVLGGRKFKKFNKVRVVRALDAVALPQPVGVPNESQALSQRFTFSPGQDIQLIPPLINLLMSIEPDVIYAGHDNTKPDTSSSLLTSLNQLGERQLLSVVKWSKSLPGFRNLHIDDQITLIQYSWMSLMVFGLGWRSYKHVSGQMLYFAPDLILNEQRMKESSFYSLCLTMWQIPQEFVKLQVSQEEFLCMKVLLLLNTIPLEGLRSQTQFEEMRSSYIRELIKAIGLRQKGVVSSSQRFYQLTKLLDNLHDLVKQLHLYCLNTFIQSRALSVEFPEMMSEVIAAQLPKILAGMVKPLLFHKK
Sequence of Thyrotropin receptor (Homo sapiens) (P16473 whole entry, looked up): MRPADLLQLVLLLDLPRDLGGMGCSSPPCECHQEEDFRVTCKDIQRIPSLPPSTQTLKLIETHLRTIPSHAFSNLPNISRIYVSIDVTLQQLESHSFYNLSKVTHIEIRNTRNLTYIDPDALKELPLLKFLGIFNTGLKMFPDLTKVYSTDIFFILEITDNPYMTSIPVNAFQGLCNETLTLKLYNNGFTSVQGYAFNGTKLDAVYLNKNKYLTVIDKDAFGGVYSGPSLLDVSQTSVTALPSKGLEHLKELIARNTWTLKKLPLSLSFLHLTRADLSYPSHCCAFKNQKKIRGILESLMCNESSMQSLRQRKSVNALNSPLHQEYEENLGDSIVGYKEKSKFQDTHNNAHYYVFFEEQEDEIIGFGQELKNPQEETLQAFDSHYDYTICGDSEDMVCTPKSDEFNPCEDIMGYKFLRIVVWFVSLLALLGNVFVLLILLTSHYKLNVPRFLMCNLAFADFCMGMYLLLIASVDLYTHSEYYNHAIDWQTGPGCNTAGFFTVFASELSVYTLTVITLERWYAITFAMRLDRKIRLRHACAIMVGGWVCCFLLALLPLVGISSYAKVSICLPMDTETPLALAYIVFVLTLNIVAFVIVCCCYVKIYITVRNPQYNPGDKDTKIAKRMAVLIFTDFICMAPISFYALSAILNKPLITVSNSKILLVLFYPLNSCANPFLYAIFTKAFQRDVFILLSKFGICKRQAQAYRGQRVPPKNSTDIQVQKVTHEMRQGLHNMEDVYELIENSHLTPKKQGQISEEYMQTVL
Sequence of Estrogen receptor (Homo sapiens) (P03372 whole entry, looked up): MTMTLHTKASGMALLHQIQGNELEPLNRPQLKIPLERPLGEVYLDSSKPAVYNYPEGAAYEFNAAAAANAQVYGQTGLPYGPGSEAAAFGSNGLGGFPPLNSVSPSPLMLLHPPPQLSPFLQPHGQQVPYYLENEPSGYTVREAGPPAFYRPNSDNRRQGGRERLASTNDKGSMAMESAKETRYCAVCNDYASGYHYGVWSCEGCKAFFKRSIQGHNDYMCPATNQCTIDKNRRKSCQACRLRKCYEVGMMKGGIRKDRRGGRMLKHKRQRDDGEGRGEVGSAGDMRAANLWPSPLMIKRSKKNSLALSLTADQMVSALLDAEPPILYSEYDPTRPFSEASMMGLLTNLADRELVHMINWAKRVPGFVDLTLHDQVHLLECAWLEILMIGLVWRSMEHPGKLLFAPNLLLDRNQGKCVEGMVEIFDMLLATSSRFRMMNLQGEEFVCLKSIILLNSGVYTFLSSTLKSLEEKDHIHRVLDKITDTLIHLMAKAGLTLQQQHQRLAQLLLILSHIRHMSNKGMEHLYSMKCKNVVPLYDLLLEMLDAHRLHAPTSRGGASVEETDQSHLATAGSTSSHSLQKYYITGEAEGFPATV
Sequence of Androgen receptor (Homo sapiens) (P10275 whole entry, looked up): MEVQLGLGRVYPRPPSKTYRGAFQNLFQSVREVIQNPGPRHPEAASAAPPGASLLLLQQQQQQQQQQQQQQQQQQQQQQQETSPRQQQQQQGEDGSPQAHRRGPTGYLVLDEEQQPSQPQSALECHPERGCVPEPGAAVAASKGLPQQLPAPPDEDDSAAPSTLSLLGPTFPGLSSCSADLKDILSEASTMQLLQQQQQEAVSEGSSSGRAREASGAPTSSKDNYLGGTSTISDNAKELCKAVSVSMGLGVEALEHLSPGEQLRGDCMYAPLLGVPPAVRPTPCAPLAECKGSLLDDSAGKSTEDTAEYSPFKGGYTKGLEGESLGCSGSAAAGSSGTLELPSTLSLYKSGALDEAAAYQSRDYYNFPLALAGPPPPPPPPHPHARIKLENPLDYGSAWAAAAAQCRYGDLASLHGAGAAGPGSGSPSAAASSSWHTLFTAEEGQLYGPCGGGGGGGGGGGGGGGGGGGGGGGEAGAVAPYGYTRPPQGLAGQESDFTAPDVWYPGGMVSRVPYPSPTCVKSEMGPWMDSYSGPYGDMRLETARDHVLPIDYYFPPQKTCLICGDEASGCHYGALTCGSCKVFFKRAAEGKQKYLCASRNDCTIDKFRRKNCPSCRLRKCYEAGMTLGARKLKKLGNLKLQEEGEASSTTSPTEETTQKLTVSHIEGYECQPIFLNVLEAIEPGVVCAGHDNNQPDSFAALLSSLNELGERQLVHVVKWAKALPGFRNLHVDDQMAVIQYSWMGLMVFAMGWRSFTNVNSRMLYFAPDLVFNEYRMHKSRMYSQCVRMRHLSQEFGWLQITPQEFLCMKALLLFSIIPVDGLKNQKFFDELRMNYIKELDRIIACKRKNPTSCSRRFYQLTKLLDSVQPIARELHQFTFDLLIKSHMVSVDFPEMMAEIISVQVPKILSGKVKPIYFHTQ

In the case of `[N-]=[N+]=CC(=O)OC[C@H](N)C(=O)O`, the Potency entry in experiment [1], in [2], in experiment [6], in experiment [7], in experiment [8] and in experiment [9] was “inactive” in each case. The Potency result in experiment [11] and in experiment [12] was “inactive” each time. In addition, the compound was called inactive in experiment [3], in experiment [4], in experiment [5] and in experiment [10].
Turning to `ClC(Cl)c1ccccc1`, the Potency result in experiment [1], in experiment [2], in [6], in experiment [7], in experiment [8] and in experiment [9] was “inactive” each time. Moreover, the Potency result in [11], in experiment [14] and in experiment [12] was “inactive” each time. Further, the outcome in experiment [3], in [13], in experiment [10], in experiment [15] and in experiment [16] was inactive.
Consider `CNC(=O)Oc1cccc2ccccc12`, for which the Potency entry in [1], in experiment [2], in experiment [6], in experiment [7], in experiment [9] and in experiment [11] was “inactive” in each case. Further, the Potency entry in experiment [14] and in [12] was “inactive” each time. Also, the compound was classed as inactive in experiment [3], in experiment [13], in [4], in experiment [5], in experiment [10] and in experiment [17]. In addition, the result in experiment [15] and in [16] was inactive. Besides, the Potency in experiment [8] is 27.1 µM (active) and 30.6 µM (active).
Consider `Cl[C@H]1OCCO[C@@H]1Cl`, for which the Potency entry in [1], in experiment [2], in experiment [6], in [7], in experiment [8] and in experiment [9] was “inactive” throughout. Further, the Potency result in experiment [11] and in experiment [14] was “inactive” each time. The outcome in experiment [3], in experiment [4], in experiment [5], in experiment [10], in experiment [15] and in experiment [16] was inactive.
Turning to `Cc1ccc(N=C=O)cc1N=C=O`, the Potency entry in [1], in experiment [6], in experiment [7], in experiment [8], in experiment [9] and in experiment [11] was “inactive” each time. In addition, in [2], the Potency was 34.3 µM (active) and inactive. Also, the compound was classed as inactive in experiment [3], in [10], in [15] and in experiment [16].
Turning to `OCCCCO`, the Potency result in [1], in experiment [2], in experiment [6], in experiment [7], in experiment [8] and in experiment [9] was “inactive” each time. Also, the Potency entry in [11], in experiment [14] and in [12] was “inactive” each time. For the same compound, the outcome in experiment [3], in experiment [4], in [5], in experiment [10], in [17] and in experiment [15] was inactive. In addition, the outcome in experiment [16] was inactive.
As for `O=C(O)CCCc1ccc(N(CCCl)CCCl)cc1`, the Potency entry in experiment [1], in experiment [2], in [6], in experiment [7], in [8] and in [9] was “inactive” in each case. Further, the Potency result in [11] is “inactive”. Besides, the outcome in experiment [3], in [13], in experiment [4], in experiment [5], in [10] and in experiment [15] was inactive. Also, the compound was classed as inactive in experiment [16].
Consider `CN(C)C(=O)Cl`, for which the Potency result in experiment [1], in experiment [2], in [6], in [7], in [8] and in [9] was “inactive” each time. For the same compound, the Potency entry in experiment [11] and in experiment [14] was “inactive” throughout. For the same compound, the compound was classed as inactive in [3], in [13], in [4], in [5], in experiment [10] and in experiment [17]. Also, the compound was called inactive in [15] and in experiment [16].
Consider `COS(=O)(=O)OC`, for which the Potency entry in experiment [1], in experiment [2], in experiment [6], in [7], in experiment [8] and in experiment [9] was “inactive” each time. Further, the Potency result in [11], in experiment [14] and in experiment [12] was “inactive” throughout. Besides, the compound was called inactive in experiment [3], in [13], in [10], in [17], in experiment [15] and in [16].
Take `CNC(=O)O/N=C(\SC)C(=O)N(C)C`: the Potency entry in [18], in experiment [2], in [6], in [7], in experiment [8] and in experiment [9] was “inactive” in each case. In addition, the Potency entry in experiment [11] and in experiment [14] was “inactive” throughout. In addition, the result in [19], in experiment [3], in [13], in [4], in [5] and in experiment [10] was inactive. Besides, the result in experiment [17] was inactive.
